# Laboratory results from PubChem BioAssay (EPA / NIEHS).
# Records with an inconclusive call do not appear. A structure can be active in one record and inactive in another. Activity calls are given as the source filed them. How the source made its calls, unless noted: active means hit-call score of the fitted dose curve at least 0.9, where 1 is the maximum; inactive means score below 0.9.
# Assays:
# [1] = molecular target: human Retinoid X Receptor beta (RXRb), RXRB (gene 6257) (UniProt P28702); assay: ATG_RXRb_TRANS: Attagene TRANS-FACTORIAL HepG2 Assay for human Retinoid X Receptor beta (RXRb) (AID 2283013; active means hit-call score of the fitted dose curve at least 0.9, where 1 is the maximum)
# human Retinoid X Receptor beta (RXRb), RXRB (gene 6257), sequence (P28702 whole entry, looked up, the tested form may be a part): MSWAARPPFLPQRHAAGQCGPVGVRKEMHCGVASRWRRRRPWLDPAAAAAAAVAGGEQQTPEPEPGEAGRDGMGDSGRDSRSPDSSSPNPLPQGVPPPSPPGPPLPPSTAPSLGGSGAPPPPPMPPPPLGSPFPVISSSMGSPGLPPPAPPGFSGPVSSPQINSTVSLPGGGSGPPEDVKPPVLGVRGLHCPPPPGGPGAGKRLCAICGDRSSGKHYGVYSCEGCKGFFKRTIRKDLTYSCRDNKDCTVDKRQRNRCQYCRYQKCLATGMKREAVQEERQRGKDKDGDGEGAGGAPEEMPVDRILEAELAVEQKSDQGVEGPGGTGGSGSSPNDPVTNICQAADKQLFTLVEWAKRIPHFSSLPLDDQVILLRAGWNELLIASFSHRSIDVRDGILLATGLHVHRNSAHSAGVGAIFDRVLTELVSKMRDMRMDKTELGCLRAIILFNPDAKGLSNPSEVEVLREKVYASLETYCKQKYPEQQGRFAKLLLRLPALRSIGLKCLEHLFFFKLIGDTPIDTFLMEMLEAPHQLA
# How it was run: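 Readout is reporter transcript induction after 24 h dosing. It is measured by RT-PCR of total RNA followed by fluorescent capillary electrophoresis. HepG2 liver cells carry transfected multiple reporter units driven by an exogenous RXRb-Gal4 fusion; activity is relative to DMSO.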
# [2] = molecular target: human Thyroid Receptor alpha (THRa1), THRA (gene 7067) (UniProt P10827); assay: ATG_THRa1_TRANS: Attagene TRANS-FACTORIAL HepG2 Assay for human Thyroid Receptor alpha (THRa1) (AID 2283014; active means hit-call score of the fitted dose curve at least 0.9, where 1 is the maximum)
# human Thyroid Receptor alpha (THRa1), THRA (gene 7067), sequence (P10827 whole entry, looked up, the tested form may be a part): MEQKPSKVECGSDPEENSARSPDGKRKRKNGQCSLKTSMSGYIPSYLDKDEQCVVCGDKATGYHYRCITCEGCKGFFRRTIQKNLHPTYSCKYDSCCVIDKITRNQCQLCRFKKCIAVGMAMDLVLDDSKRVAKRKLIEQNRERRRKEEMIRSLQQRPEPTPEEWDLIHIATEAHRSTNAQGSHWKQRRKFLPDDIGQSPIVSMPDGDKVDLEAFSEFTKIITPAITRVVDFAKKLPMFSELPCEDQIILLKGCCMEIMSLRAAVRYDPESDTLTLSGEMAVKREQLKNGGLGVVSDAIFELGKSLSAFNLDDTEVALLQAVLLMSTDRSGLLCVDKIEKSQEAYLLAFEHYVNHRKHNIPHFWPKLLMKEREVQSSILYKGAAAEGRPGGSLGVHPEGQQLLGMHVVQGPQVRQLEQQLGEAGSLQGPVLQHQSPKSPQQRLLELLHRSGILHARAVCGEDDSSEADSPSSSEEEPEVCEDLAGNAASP
# How it was run: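 Measured here is mRNA from a GAL4-UAS reporter in transfected HepG2 cells carrying a Gal4-fused receptor, 24 h post-dose. DMSO served as negative control and baseline.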
# [3] = read-out: E-selectin (Homo sapiens) (UniProt P16581); assay: BSK_3C_Eselectin: BioMAP Diversity Plus: 3C Assay for Eselectin Biomarker Activity (AID 2283015); conditions: primary human endothelial cells (HUVEC); actives raise or lower the signal;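 on outcome: cell surface E-selectin protein quantified by ELISA 24 h after dosing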
# How it was run: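 Endpoint derived by bidirectional fitting against DMSO vehicle; signal is ELISA-detected E-selectin from primary HUVEC at 24 h post-dosing, with parallel SRB staining (0.1% SRB, 560 nm) flagging cytotoxicity.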
# [4] = read-out: Interleukin-1 alpha (IL1a), IL1A (gene 3552); assay: BSK_BE3C_IL1a: BioMAP Diversity Plus: BE3C Assay for Interleukin-1 alpha (IL1a) Biomarker Activity (AID 2283016); conditions: primary human bronchial epithelial cells; actives raise or lower the signal
# How it was run: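 IL-1a measured by ELISA after 24 h treatment of human primary bronchial epithelial cells, with gain or loss of signal fitted versus DMSO. Parallel cultures stained with SRB gauge overt cytotoxicity.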
# [5] = read-out: Monocyte Chemoattractant Protein-1 (MCP1), CCL2 (gene 6347); assay: BSK_3C_MCP1: BioMAP Diversity Plus: 3C Assay for Monocyte Chemoattractant Protein-1 (MCP1) Biomarker Activity (AID 2283017); conditions: primary human endothelial cells (HUVEC); actives raise or lower the signal
# How it was run: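 Using human vascular primary endothelium, researchers measured MCP-1 by ELISA 24 h after treatment, with DMSO serving as negative control for bidirectional fitting.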
# [6] = read-out: Human Leukocyte Antigen - DR isotype (HLADR), HLA-DRA (gene 3122); assay: BSK_3C_HLADR: BioMAP Diversity Plus: 3C Assay for Human Leukocyte Antigen - DR isotype (HLADR) Biomarker Activity (AID 2283019); conditions: primary human endothelial cells (HUVEC); actives raise or lower the signal;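 on outcome: ELISA of cell-surface HLA-DR on HUVEC 24 h after dosing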
# How it was run: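 Compound added to primary HUVEC cultures, 24 h incubation, then HLA-DR determined by ELISA; endpoint derived by bidirectional fitting relative to DMSO negative control.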
# [7] = read-out: Interleukin-8 (IL8), CXCL8 (gene 3576); assay: BSK_3C_IL8: BioMAP Diversity Plus: 3C Assay for Interleukin-8 (IL8) Biomarker Activity (AID 2283020); conditions: primary human endothelial cells (HUVEC); actives raise or lower the signal
# How it was run: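 IL-8 was measured by ELISA in HUVEC cultures 24 h after chemical dosing, with gain or loss of signal fitted relative to DMSO. Parallel SRB total-protein staining tracked overt cytotoxicity.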
# E-selectin (Homo sapiens), sequence (P16581 whole entry, looked up): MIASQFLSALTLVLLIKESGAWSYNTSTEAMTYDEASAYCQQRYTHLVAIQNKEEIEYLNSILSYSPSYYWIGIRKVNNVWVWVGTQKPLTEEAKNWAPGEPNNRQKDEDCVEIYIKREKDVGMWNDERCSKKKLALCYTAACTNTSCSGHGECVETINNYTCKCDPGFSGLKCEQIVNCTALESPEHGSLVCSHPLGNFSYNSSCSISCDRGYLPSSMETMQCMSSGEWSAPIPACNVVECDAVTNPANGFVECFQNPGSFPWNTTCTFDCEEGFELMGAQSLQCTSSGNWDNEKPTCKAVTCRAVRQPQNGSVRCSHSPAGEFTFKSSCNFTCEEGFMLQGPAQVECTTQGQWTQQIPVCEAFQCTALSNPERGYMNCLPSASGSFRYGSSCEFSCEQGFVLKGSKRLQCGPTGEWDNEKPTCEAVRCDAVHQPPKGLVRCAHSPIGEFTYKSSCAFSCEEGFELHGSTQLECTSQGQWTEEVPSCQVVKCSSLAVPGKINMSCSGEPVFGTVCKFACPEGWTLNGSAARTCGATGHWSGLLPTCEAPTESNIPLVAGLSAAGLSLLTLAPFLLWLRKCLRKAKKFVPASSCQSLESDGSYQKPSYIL
smiles,measurement,setting,value
CCCCOC(=O)CCCCCCCC(=O)OCCCC,outcome,[1],inactive
same,outcome,[2],inactive
same,outcome,[3],inactive
same,outcome,[4],inactive
same,outcome,[5],inactive
same,outcome,[6],inactive
same,outcome,[7],inactive
CCCCCCCCC=CCCCCCCCC1=NCCN1CCO,outcome,[1],inactive
same,outcome,[2],inactive
CCc1cc(Cc2cc(CC)cc(C(C)(C)C)c2O)c(O)c(C(C)(C)C)c1,AC50,[1],5.71 µM (active)
same,outcome,[2],inactive
NCC1CCCC(CN)C1 (stereo not given),outcome,[2],inactive
CC1(C)C2=CCCC(C)(C)[C@]23CC[C@H]1C3,outcome,[1],inactive
same,AC50,[3],32.8 µM (active)
same,outcome,[4],inactive
same,AC50,[5],30.4 µM (active)
same,AC50,[6],29.1 µM (active)
same,AC50,[7],20 µM (active)
CCNCCO,outcome,[2],inactive
C=C(C)[C@H]1CC=C(C)C(=O)C1,outcome,[1],inactive
same,outcome,[2],inactive
same,outcome,[3],inactive
same,outcome,[4],inactive
same,outcome,[5],inactive
same,outcome,[6],inactive
same,outcome,[7],inactive
CC(CN=Cc1ccccc1O)N=Cc1ccccc1O (stereo not given),outcome,[2],inactive
same,outcome,[3],inactive
same,outcome,[4],inactive
same,outcome,[5],inactive
same,outcome,[6],inactive
same,AC50,[7],0.16 µM (active)
same,outcome,[7],inactive
C=C(C)CNCC,outcome,[1],inactive
same,outcome,[2],inactive
O=C(Nc1ccc2c(c1)Cc1ccccc1-2)C(F)(F)F,outcome,[1],inactive
same,outcome,[2],inactive
Cc1occc(=O)c1OC(=O)C(C)C,outcome,[2],inactive
CCCCN(CCCC)C(=O)N(CCCC)CCCC,AC50,[3],6.65 µM (active)
same,AC50,[4],8.05 µM (active)
same,AC50,[5],8.46 µM (active)
same,AC50,[6],6.8 µM (active)
same,AC50,[7],4.98 µM (active)
Clc1cc(Cl)c(-c2c(Cl)c(Cl)cc(Cl)c2Cl)cc1Cl,outcome,[1],inactive
same,AC50,[3],13.8 µM (active)
same,AC50,[4],1.98 µM (active)
same,AC50,[5],16 µM (active)
same,AC50,[6],15.2 µM (active)
same,AC50,[7],1.98 µM (active)
CC(=O)Nc1ccc(C(=O)CCl)cc1,outcome,[1],inactive
same,AC50,[3],7.26 µM (active)
same,AC50,[4],14.9 µM (active)
same,AC50,[5],11.2 µM (active)
same,AC50,[6],5.06 µM (active)
same,AC50,[7],20 µM (active)
CCCCCCC(C)Nc1ccc(Nc2ccccc2)cc1 (stereo not given),AC50,[1],30.2 µM (active)
same,AC50,[2],27.1 µM (active)
CC1CC(O)CC(C)(C)C1 (stereo not given),outcome,[2],inactive
O=C(O)CNc1ccccc1,outcome,[1],inactive
same,outcome,[2],inactive
